In the library only some 3.5% were active in any assay of this set; here they are far more common.
FBW7 act: activators of human E3 ligase FBW7. 650,000 tested, 0.13% active. AlphaScreen FBW7–phospho-cyclin E peptide binding, activator screen. normalized activity (activation), % at 26.1 µM. AID 1259310. Q969H0; in the data active means normalized activity above about 1.9%;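 further: purified mutant Fbw7 with reduced substrate affinity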
TEAD-YAP block: TEAD-YAP interaction inhibition | AID 1259422 | HEK-TIYL cells, TEAD-Gal4/YAP UAS-luciferase luminescence | inhibition, % at 9.12 µM | 640,000 tested, 1.4% active; in the data active means inhibition above about 32%
GPR151 activ: human GPR151 activation. PathHunter beta-arrestin GPR151 cells, luminescence. 650,000 tested, 1% active. activation, % at 11.2 µM; in the data active means activation above about 4.9%
Target sequence (Q8TDV0 whole entry, looked up): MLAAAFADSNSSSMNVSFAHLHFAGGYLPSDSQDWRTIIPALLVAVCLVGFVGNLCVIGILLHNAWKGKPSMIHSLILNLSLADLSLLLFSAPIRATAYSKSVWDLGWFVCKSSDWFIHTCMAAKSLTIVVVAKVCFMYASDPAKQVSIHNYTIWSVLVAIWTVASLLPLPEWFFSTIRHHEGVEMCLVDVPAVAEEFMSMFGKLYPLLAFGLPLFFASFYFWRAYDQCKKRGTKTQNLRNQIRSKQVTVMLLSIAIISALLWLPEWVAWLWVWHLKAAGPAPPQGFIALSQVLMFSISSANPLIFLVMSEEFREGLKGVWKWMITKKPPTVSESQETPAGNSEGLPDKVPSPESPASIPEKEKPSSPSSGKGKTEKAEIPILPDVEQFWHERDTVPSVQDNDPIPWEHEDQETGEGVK
MITF primary: blocks human microphthalmia-associated transcription factor | O75030 | AlphaScreen MITF homodimerization, bead proximity signal | inhibition, % at 2.6 µM | 650,000 tested, 0.91% active; in the data active means inhibition above about 50%
GPR151 conf act: confirmation of human GPR151 activators | shares compounds with GPR151 activ | GPR151 PathHunter beta-arrestin cells, luminescence, 90 min; % of EA-reagent control over plate median | activation, % at 11.2 µM | 6,700 tested, under 10 active;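 active means mean percent activation across replicates above the confirmation screen cutoff of 4.91%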
GPR119 counter: counter-screen for GPR151 activators: effect on human GPR119; shares compounds with GPR151 activ; GPR119 PathHunter beta-arrestin cells, luminescence, 90 min; 0 = compound-well median, 100 = enzyme-acceptor control; activation, % at 11.2 µM; 6,700 tested, 0.3% active; AID 1508611;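 active means mean percent activation in the counterscreen above 29.09%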;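 further: counterscreen on off-target GPR119 to flag nonselective hits from the GPR151 activator screen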
Numbers stand for hits; - = inactive; . = no result given.

SMILES	FBW7 act	TEAD-YAP block	GPR151 activ	MITF primary	GPR151 conf act	GPR119 counter
CCCn1c(=S)[nH]c2cc(C(=O)NCCC3=CCCCC3)ccc2c1=O	-	-	-	-	.	.
Oc1ccc(/C=N\Nc2nncc(-c3ccccc3)n2)cc1	-	-	-	-	.	.
NS(=O)(=O)c1ccc(CCNC(=O)c2cccc(C#CC3(O)CCCCC3)c2)cc1	-	-	5.0	-	-	-
COc1ccc(NC(=O)COc2cccc(C)c2C)cc1	-	-	7.5	-	-	-
Cc1ccc(-n2nc3ccc(NC(=O)c4ccc([N+](=O)[O-])cc4Cl)cc3n2)cc1	-	-	-	-	.	.
C=CCN1C(=O)S/C(=C/c2c(F)cccc2Cl)C1=O	-	-	-	-	.	.
CCOC(=O)CN(c1ccccc1Cl)S(=O)(=O)c1ccc(F)cc1	-	-	22.7	-	-	-
Cc1cccc(-c2nc(CS(=O)CC(=O)N3CCCC3)c(C)o2)c1 (stereo unspecified)	-	-	8.2	-	-	-
O=S(=O)(N/N=C/c1cccc(Cl)c1)c1ccc(Cl)cc1	-	-	5.2	-	-	-
NC(=O)c1ccccc1Nc1cc(Oc2ccccc2F)ncc1C(F)(F)F	-	-	-	-	.	.
COc1ccc(-c2nc(NCCN(C(C)C)C(C)C)nc(OC)n2)cn1	-	-	6.1	-	-	-
CC1Cc2nc(SCC(=O)NCc3ccccc3)n(C)c(=O)c2S1 (stereo unspecified)	-	-	6.4	-	-	-
C#CCN1C(=O)S/C(=C/c2ccc(C(=O)OC)cc2)C1=O	-	-	5.9	-	-	-
COc1cccc(Nc2cc(N3CCCCC3)c3noc4c3c2C(=O)c2ccccc2-4)c1	-	-	-	-	.	.
CC(=O)N1CCN(Cc2ccc3c(c2)CN(C(=O)Cc2cccc(F)c2)CCO3)CC1	-	-	-	-	.	.
N#Cc1c(-c2ccccc2)cc(-c2cccc([N+](=O)[O-])c2)c(C#N)c1N	-	-	5.9	-	-	-
N#CC1=C(N)Oc2cc(N)ccc2C1c1ccc(C(F)(F)F)cc1 (stereo unspecified)	-	-	-	-	.	.
Cc1cc(C)cc(NC(=O)c2sc3ncn(Cc4cccc(F)c4)c(=O)c3c2C)c1	-	-	-	-	.	.
Cc1ccccc1-n1nc2c(c1NC(=O)COc1ccc(Cl)cc1Cl)CS(=O)(=O)C2	-	-	8.8	-	-	-
CCS(=O)(=O)N1CCC2(CC1)OCCN2S(=O)(=O)c1c(C)cc(C)cc1C	-	-	-	-	.	.
CC(C)NC(=O)C(=O)NNC(=O)c1ccc(C(C)(C)C)cc1	-	-	5.7	-	-	-
COC(=O)c1ccc2nc(C)cc(Nc3ccc(OC)cc3)c2c1	-	-	-	-	.	.
CCc1ccc(NC(=O)c2cc(S(=O)(=O)N3CCN(c4cccc(Cl)c4)CC3)ccc2F)cc1	-	-	-	-	.	.
CCOc1cc(C=O)ccc1OCCOc1ccccc1OC	-	-	11	-	-	-
Cc1nc(N2CCN(C)CC2)c2c(C)c(C(=O)N3CCC(Cc4ccccc4)CC3)sc2n1	-	-	7.1	-	-	-
SMILES	FBW7 act	TEAD-YAP block	GPR151 activ	MITF primary	GPR151 conf act	GPR119 counter
OCC1CCCN1c1cc(Nc2ccc(N3CCOCC3)cc2)ncn1 (stereo unspecified)	-	-	-	-	.	.
NC1CCN(c2ccnc(Nc3ccc(S(N)(=O)=O)cc3)n2)CC1	-	-	-	-	.	.
Cc1cc(C)n2nc(C(=O)N/N=C/c3ccc4ccccc4c3)nc2n1	-	-	-	-	.	.
CCOC(=O)C1=C(C)N=c2s/c(=C\c3ccc(C(C)C)cc3)c(=O)n2C1c1ccc(OC)cc1 (stereo unspecified)	-	-	7.0	-	-	-
N#C/C(=C\c1ccccc1)c1nn(CCO)c(N)c1C#N	-	-	-	-	.	.
COc1ccc(OCC(=O)O/N=C(\N)c2ccc(OC)c(OC)c2)cc1	-	-	8.2	-	-	-
CC(=O)N1N=C(c2c(-c3ccccc3)c3cc(Br)ccc3[nH]c2=O)CC1c1ccco1 (stereo unspecified)	-	-	-	-	.	.
Cc1ccccc1NS(=O)(=O)c1ccc(-c2ccc(-n3cnnn3)cc2)cc1	-	-	5.7	-	-	-
CCOC(=O)C(N)CSC1CCCCO1 (stereo unspecified)	-	-	8.2	-	-	-
CCN1CCC(NCC(O)COCc2ccc(Cl)cc2)CC1 (stereo unspecified)	-	-	-	-	.	.
COc1ccc(/C=C2\C(=O)Nc3ccc(C)cc32)cc1OC	-	-	-	-	.	.
CCCN(CCC)C(=O)CSc1nc2nc(C)c(Cc3ccccc3C)c(C)n2n1	-	-	5.0	-	-	-
COc1ccc(/C=C2\N=C(c3cccc(I)c3)OC2=O)cc1[N+](=O)[O-]	-	-	14	-	-	-
O=c1c2cnn(-c3ccccc3)c2ncn1C/C=C/c1ccccc1	-	-	8.3	-	-	-
C/C(=N/NC(N)=S)c1ccccc1[N+](=O)[O-]	-	-	5.6	-	-	-
Cc1sc(NC(=O)C(C)(C)C)c(C(=O)O)c1C	-	-	-	-	.	.
COc1ccc(-c2[nH]nc3c2C(c2c[nH]c4ccccc24)C(C#N)=C(N)O3)cc1OC (stereo unspecified)	-	-	6.4	-	-	-
Cc1c(C(=O)Nc2cccc(NC(=O)c3cccs3)c2)cccc1[N+](=O)[O-]	-	-	5.5	-	-	-
C[C@@H](O)[C@@H]1NC(=O)[C@H]2CN(Cc3ccsc3)CCN2C1=O	-	-	-	-	.	.
O=c1c2c3c(sc2[nH]c(=S)n1-c1ccccc1)CN(Cc1ccccc1)CC3	-	-	5.3	-	-	-
Cc1ccc(C(=O)Nc2sccc2C#N)cc1C	-	-	-	-	.	.
CCOc1ccc(-c2nc3s/c(=C\c4ccccc4F)c(=O)n3n2)cc1	-	-	11	-	-	-
CC(=O)c1sc(NC(=S)NC(=O)c2cc3ccccc3oc2=O)nc1C	-	-	-	-	.	.
O=C(COc1ccccc1)NC(=S)Nc1ccccn1	-	-	6.6	-	-	-
CCOC(=O)C(NC(=O)c1cc(-c2ccc3c(c2)OCCO3)oc1C)C(C)C (stereo unspecified)	-	-	-	-	.	.
SMILES	FBW7 act	TEAD-YAP block	GPR151 activ	MITF primary	GPR151 conf act	GPR119 counter
CCOC(=O)c1c(NC(=O)COc2ccc3c(c2)OCO3)sc2c1CCCC2	-	-	5.4	-	-	-
CC(C)[C@@H](Cn1nc(-c2ccc(F)c(F)c2)ccc1=O)NC(=O)c1ccc(=O)[nH]n1	-	-	9.0	-	-	-
CC1(C)Cc2c(C#N)c(N3CCCC3)nc(-c3ccco3)c2CO1	-	-	12	-	-	-
CCN1CCN(Cc2nc(N)nc(Nc3ccccc3)n2)CC1	-	-	6.1	-	-	-
COc1ccccc1-n1c(C)cc(/C=C2/C(=N)N3C=C(C)SC3=NC2=O)c1C	-	-	-	-	.	.
COc1ccc(-c2nc(NCCOc3ccccc3)c3ncn(Cc4ccc(C(F)(F)F)cc4)c3n2)cc1	-	-	4.9	-	-	-
FC(F)(F)c1ccc(Cn2cnc3c(NC4CCN(Cc5ccccc5)CC4)nc(Nc4ccc(C(F)(F)F)cc4)nc32)cc1	-	-	5.9	-	-	-

Screens: PubChem BioAssay, The Scripps Research Institute Molecular Screening Center
